These results are taken from PubChem BioAssay (NCI).

The panel holds about 79,000 compounds, 15% with a hit somewhere; the sample as a whole holds those more often. A number with no mark means an inactive call. Activity calls are given as the source filed them. No stated cut-off is given here; in the data, active means growth inhibition above about 70%; inactive means the rest.

The nature of test [1]: NCI Yeast Anticancer Drug Screen. Data for the rad50 strain (AID 155).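 Further: 0% = growth of vehicle-only cultures of the same strain.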 The conditions noted are these: S. cerevisiae rad50 strain growth inhibition, stronger effect = higher value. Put shortly:
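Growth of the mutant yeast was measured after compound exposure and referenced to vehicle-treated cultures.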

Test [2] is described as follows: NCI Yeast Anticancer Drug Screen. Data for the mec2-1 strain (AID 157). The conditions noted are these: S. cerevisiae mec2-1 strain, stronger effect = higher value. The gist of the method:
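Cells of the genetically defined mec2-1 yeast strain are incubated with test compound. Inhibition of growth is calculated against vehicle-treated controls.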

Test [3] can be described thus: NCI Yeast Anticancer Drug Screen. Data for the sgs1 mgt1 strain (AID 161).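 Further: 0% = growth of cultures given vehicle only.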 The conditions noted are these: S. cerevisiae sgs1 mgt1 strain, stronger effect = higher value. Put shortly:
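Test agents were incubated with a DNA-repair-mutant yeast strain. Growth was then read and compared against vehicle-treated controls.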

Test [4] is described as follows: NCI Yeast Anticancer Drug Screen. Data for the cln2 rad14 strain (AID 165).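 Further: 0% = growth equal to vehicle treated cultures.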 The conditions noted are these: S. cerevisiae cln2 rad14 strain, stronger effect = higher value. The gist of the method:
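The screen exposed genetically defined yeast (cln2 rad14) to test compounds and scored growth inhibition relative to vehicle-treated controls.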

Test [5] in a line: NCI Yeast Anticancer Drug Screen. Data for the bub3 strain (AID 167). The conditions noted are these: S. cerevisiae bub3 mutant strain, stronger effect = higher value. The gist of the method:
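Whole-cell yeast assay. The mutant strain was incubated with compounds, and growth inhibition was determined by comparison with vehicle-treated cells.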

Test [6] can be described thus: NCI Yeast Anticancer Drug Screen. Data for the mlh1 rad18 strain (AID 175). The conditions noted are these: S. cerevisiae mlh1 rad18 strain growth inhibition, stronger effect = higher value. Put shortly: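 Compound-treated yeast growth, normalised to vehicle controls. Strain bears defined DNA repair mutations.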
The mark [7] stands for this setting: at 5.0 µM (retest, dose inferred, filed as 0.5).
Where [8] appears, read: at 50.0 µM (retest, dose inferred, filed as 5.0).

On to `[Se]C1=NCCN1`, for which the growth inhibition in test [1] (setting [7]) was 6%; in test [1] (setting [8]), 53%; in test [1] (at 50.0 µM), 94.6% (active); in test [2] (setting [7]) it was 7%; in test [2] (setting [8]), 34%; in test [2] (at 50.0 µM), 92.3% (active). Also, the growth inhibition was 3% in test [3] (setting [7]); 39% in test [3] (setting [8]); 95.6% (active) in test [3] (at 50.0 µM); 6% in test [4] (setting [7]); 48% in test [4] (setting [8]); 77.8% (active) in test [4] (at 50.0 µM). Moreover, the growth inhibition in test [5] (setting [7]) is 4%; in test [5] (setting [8]) it was 96% (active); in test [5] (at 50.0 µM), 84% (active); in test [6] (setting [7]), 6%; in test [6] (setting [8]) it was 89% (active); in test [6] (at 50.0 µM), 92.2% (active).

With `N#CN(Cc1ccccc1)C(c1ccccc1)(c1ccccc1)c1ccccc1.[I][Sn]([c]1ccccc1)([c]1ccccc1)[c]1ccccc1`, the growth inhibition in test [1] (setting [7]) is 99% (active); in test [1] (setting [8]) it was 96% (active); in test [1] (at 50.0 µM), 98.8% (active); in test [2] (setting [7]), 100% (active); in test [2] (setting [8]), 98% (active); in test [2] (at 50.0 µM), 98.8% (active). Besides, the growth inhibition in test [3] (setting [7]) was 100% (active); in test [3] (setting [8]), 98% (active); in test [3] (at 50.0 µM) it was 99.5% (active); in test [4] (setting [7]) it was 99% (active); in test [4] (setting [8]) it was 94% (active); in test [4] (at 50.0 µM) it was 98.2% (active). Also, the growth inhibition in test [5] (setting [7]) was 99% (active); in test [5] (setting [8]), 95% (active); in test [5] (at 50.0 µM) it was 97.7% (active); in test [6] (setting [7]), 99% (active); in test [6] (setting [8]) it was 96% (active); in test [6] (at 50.0 µM) it was 97% (active).

Consider `Oc1c(Cl)cc(Cl)cc1Cl.[Cu+2]`, for which the growth inhibition was 6% in test [1] (setting [7]); 95% (active) in test [1] (setting [8]); 99.7% (active) in test [1] (at 50.0 µM); -28% in test [2] (setting [7]); 98% (active) in test [2] (setting [8]); 99.5% (active) in test [2] (at 50.0 µM). Further, the growth inhibition in test [3] (setting [7]) was -4%; in test [3] (setting [8]) it was 94% (active); in test [3] (at 50.0 µM), 99.8% (active); in test [4] (setting [7]) it was -9%; in test [4] (setting [8]), 97% (active); in test [4] (at 50.0 µM), 98.2% (active). The growth inhibition in test [5] (setting [7]) was -10%; in test [5] (setting [8]), 97% (active); in test [5] (at 50.0 µM) it was 99.5% (active); in test [6] (setting [7]), 0%; in test [6] (setting [8]), 98% (active); in test [6] (at 50.0 µM), 99.3% (active).

Consider `COC12c3c(C)cc(O)c4c(=O)occ(c34)C(=O)C1C13COC(=O)c4c(O)cc(C)c(c41)C(=O)C2C3OC(C)=O` (configuration not stated), for which the growth inhibition is 45% in test [1] (setting [7]); 99% (active) in test [1] (setting [8]); 91.4% (active) in test [1] (at 50.0 µM); 32% in test [2] (setting [7]); 100% (active) in test [2] (setting [8]); 93% (active) in test [2] (at 50.0 µM). For the same compound, the growth inhibition is 69% in test [3] (setting [7]); 99% (active) in test [3] (setting [8]); 92.7% (active) in test [3] (at 50.0 µM); 63% in test [4] (setting [7]); 100% (active) in test [4] (setting [8]); 91.9% (active) in test [4] (at 50.0 µM). In addition, the growth inhibition is 71% (active) in test [5] (setting [7]); 100% (active) in test [5] (setting [8]); 91.1% (active) in test [5] (at 50.0 µM); 36% in test [6] (setting [7]); 99% (active) in test [6] (setting [8]); 91.9% (active) in test [6] (at 50.0 µM).

`CC1CC[N-]C(C)C1.CN(C)C=O.[Cl][Pt][Cl]` (configuration not stated): the growth inhibition was 33% in test [1] (setting [7]); 100% (active) in test [1] (setting [8]); 80.7% (active) in test [1] (at 50.0 µM); 42% in test [2] (setting [7]); 100% (active) in test [2] (setting [8]); 92.2% (active) in test [2] (at 50.0 µM). Further, the growth inhibition is 66% in test [3] (setting [7]); 100% (active) in test [3] (setting [8]); 89.8% (active) in test [3] (at 50.0 µM); 61% in test [4] (setting [7]); 100% (active) in test [4] (setting [8]); 49% in test [4] (at 50.0 µM). The growth inhibition in test [5] (setting [7]) is 73% (active); in test [5] (setting [8]), 100% (active); in test [5] (at 50.0 µM), 89.4% (active); in test [6] (setting [7]), 25%; in test [6] (setting [8]), 99% (active); in test [6] (at 50.0 µM), 89.8% (active).

`c1ccc(C(c2ccccc2)c2cccnc2)cc1`: the growth inhibition in test [1] (setting [7]) was 61%; in test [1] (setting [8]), 97% (active); in test [1] (at 50.0 µM) it was 89.2% (active); in test [2] (setting [7]), 59%; in test [2] (setting [8]), 98% (active); in test [2] (at 50.0 µM), 91.2% (active). Moreover, the growth inhibition was 16% in test [3] (setting [7]); 98% (active) in test [3] (setting [8]); 91.6% (active) in test [3] (at 50.0 µM); 55% in test [4] (setting [7]); 97% (active) in test [4] (setting [8]); 88.9% (active) in test [4] (at 50.0 µM). Also, the growth inhibition in test [5] (setting [7]) is 52%; in test [5] (setting [8]), 98% (active); in test [5] (at 50.0 µM), 91.7% (active); in test [6] (setting [7]), 54%; in test [6] (setting [8]) it was 100% (active); in test [6] (at 50.0 µM), 90.8% (active).

In the case of `Nc1nc(N)c(-c2ccc(Cl)c(Cl)c2)c(COc2cccc(CNS(=O)(=O)c3cccc(S(=O)(=O)F)c3)c2)n1`, the growth inhibition in test [1] (setting [7]) was -6%; in test [1] (setting [8]) it was 92% (active); in test [1] (at 50.0 µM) it was 89.5% (active); in test [2] (setting [7]), -4%; in test [2] (setting [8]) it was 70% (active); in test [2] (at 50.0 µM) it was 92.4% (active). The growth inhibition in test [3] (setting [7]) is -1%; in test [3] (setting [8]) it was 85% (active); in test [3] (at 50.0 µM) it was 66.2%; in test [4] (setting [7]), -15%; in test [4] (setting [8]), 60%; in test [4] (at 50.0 µM), 77.2% (active). In addition, the growth inhibition is -4% in test [5] (setting [7]); 62% in test [5] (setting [8]); 88.8% (active) in test [5] (at 50.0 µM); -3% in test [6] (setting [7]); 83% (active) in test [6] (setting [8]); 96.3% (active) in test [6] (at 50.0 µM).

Take `CC1=NNC(=O)C1(Br)Br`: the growth inhibition in test [1] (setting [7]) was -2%; in test [1] (setting [8]), 21%; in test [1] (at 50.0 µM), 8.7%; in test [2] (setting [7]) it was -3%; in test [2] (setting [8]), 9%; in test [2] (at 50.0 µM) it was 11.9%. Moreover, the growth inhibition was 2% in test [3] (setting [7]); 16% in test [3] (setting [8]); 14.2% in test [3] (at 50.0 µM); 13% in test [4] (setting [7]); 31% in test [4] (setting [8]); 69.6% in test [4] (at 50.0 µM). The growth inhibition in test [5] (setting [7]) is 1%; in test [5] (setting [8]) it was 75% (active); in test [5] (at 50.0 µM) it was 43.1%; in test [6] (setting [7]), -13%; in test [6] (setting [8]), -2%; in test [6] (at 50.0 µM), -23.8%.

For `CCCC(C)c1ccccc1OP(=S)(S)Oc1ccccc1C(C)CCC` (configuration not stated), the growth inhibition in test [1] (setting [7]) is -3%; in test [1] (setting [8]), -3%; in test [1] (at 50.0 µM), 97.3% (active); in test [2] (setting [7]), -2%; in test [2] (setting [8]), -1%; in test [2] (at 50.0 µM) it was 97.8% (active). In addition, the growth inhibition in test [3] (setting [7]) is 2%; in test [3] (setting [8]) it was -2%; in test [3] (at 50.0 µM), 97.5% (active); in test [4] (setting [7]), 3%; in test [4] (setting [8]), 0%; in test [4] (at 50.0 µM), 96.5% (active). For the same compound, the growth inhibition was -5% in test [5] (setting [7]); 0% in test [5] (setting [8]); 95.8% (active) in test [5] (at 50.0 µM); 0% in test [6] (setting [7]); -3% in test [6] (setting [8]); 97.2% (active) in test [6] (at 50.0 µM).
